Among all 69,000 compounds or so, about 8,600 (12%) showed an effect of 50% or more. Many of the other results were omitted from the sample, so strong results are more common in it than they were.

The test system of the experiment is Plasmodium berghei. The experiment in a line: Screen against P. berghei liver stage (PbLuc), transformed with Luciferase, at 10uM. Format: functional, HepG2. To be noted: tested at 10 uM.
As to `Cc1nnc(-c2cccc(N3CCC(NC4CCSC4)CC3)c2)s1` (stereo not drawn), the INHIBITION is on record as 18.9%.
The value for `Cc1ccc(CN2CCn3c(CNS(C)(=O)=O)nnc3C2)s1` was 50.9%; that for `CCOc1ncccc1CNC(=O)Nc1ccc(OC)c(OC)c1` was -49.5%; that for `Cc1nc(CN(C)C(=O)Nc2cccc(C)c2C)no1` was 28.1%.
The value for `CC(C)[C@@H]1CN(c2ccc(F)cn2)C[C@H]1NS(C)(=O)=O` was 30.9%; that for `c1ccc(CNCC2Cn3nnc(-c4ccncc4)c3CO2)nc1` (stereo not drawn) was 64.5%; that for `OCC1(NCc2cnc(-c3ccsc3)s2)CCOCC1` was -11.7%.
Under `COc1cccc(CN(Cc2ncc[nH]2)Cc2ccco2)c1` stands 28.3%; under `O=C(c1ccco1)N1CCCC2(CN(Cc3ccoc3)CCO2)C1` (stereo not drawn), -8.25%; under `CC(C)c1nc(CN2CCCN(Cc3nccn3C)CC2)no1`, -23.8%.
With `CC(C)N(C)Cc1nnc2n1CCN(Cc1ccncc1)CC2`, the INHIBITION is 1.28%.
The value for `CCn1cc(CN2CCCN(C(=O)c3ccc(C#N)cc3)CC2)cn1` was 25.6%; that for `CC1(C)CN(Cc2cc(C3CCCCC3)no2)CC[C@]1(C)O` was 47.7%; that for `Cn1c(SCC(N)=O)nnc1-c1csc2c1CCCC2` was -21.8%.
As to `N#Cc1ccc(OC2CCN(C(=O)c3ccccc3Cl)CC2)nc1`, the INHIBITION is listed as 7.44%.
Under `COc1ccc2c(c1)CCCN(C(C)C(=O)NC(C)C)C2` (stereo not drawn) stands -9.87%; under `CCN1CCCC(C)(C(=O)NCc2nncn2CCc2ccccc2)C1` (stereo not drawn), 57%; under `Cc1nn(C)c(C)c1CC(=O)N1CCCC(CNS(C)(=O)=O)C1` (stereo not drawn), 50.2%.
Under `CN(C)c1ccc(C(=O)N2CCCC(n3cccn3)C2)nn1` (stereo not drawn) stands 3.15%.
Turning to `CC(C)c1nnc2n1CCN(C(C(N)=O)c1ccc(F)cc1)C2` (stereo not drawn), the INHIBITION is recorded as 20%.
Take `CC(C)c1nc(C2CCCN2Cc2ccccc2C#N)no1` (stereo not drawn): the INHIBITION came to 22.5%.
The value for `CCc1nc(C2CCCN(C(=O)C(C)(C)NS(C)(=O)=O)C2)no1` (stereo not drawn) was 3.73%.
The value for `Cc1nnc(CN(C)C2CCN(CCc3cccs3)C2)n1C` (stereo not drawn) was 21.8%.
The value for `O=S(=O)(Cc1ccccc1)CC(O)Cn1cccn1` (stereo not drawn) was 34%; that for `Cc1nn(-c2ccc(C(=O)O)cc2)c2c1C(CC(C)C)SCC(=O)N2` (stereo not drawn) was 10.6%.
For `CCc1nc(C)c(CN2CCOC(Cc3ccccc3Cl)C2)[nH]1` (stereo not drawn), the INHIBITION is 24.2%.
Under `Cc1cccnc1CN1CCN(C(=O)c2ccn(C(C)(C)C)c2)CC1` stands 45%; under `CCN(CC)S(=O)(=O)c1cc(NC(=O)CCc2cscn2)ccc1C`, 28.9%; under `Cc1nc(COC[C@@]23CCC[C@@H]2CN(Cc2nccs2)C3)cs1`, 42.6%.
Under `CNc1ncccc1C(=O)N1CCCC2(C1)C(=O)N(C)c1ccccc12` (stereo not drawn) stands -4.35%; under `O=C(c1sccc1C1CC1)N1CCN(c2nccs2)CC1`, 36.3%; under `O=C(CCSc1ccccc1F)NCc1cccnc1`, -0.514%.
The value for `O=C(NCc1nncn1C1CC1)c1cccnc1Oc1ccccc1` was 25.6%; that for `Cc1nc(-c2ccc(S(=O)(=O)N3CCCCC3)cc2)co1` was 6.09%.
Turning to `CCn1ncc(S(=O)(=O)NC2(CN3CCOCC3)CCCCC2)c1C`, the INHIBITION was 32.8%.
Under `CC(C)n1cnc2c1C(C(=O)NCCO)N(Cc1ccccc1)CC2` (stereo not drawn) stands -18.4%; under `CC(SCC(=O)N(C)CC(=O)NC1CC1)c1ccccc1F` (stereo not drawn), 85.7%; under `Cn1cccc1C(=O)N1CCCC1c1ccc(CN2CCOCC2)cn1` (stereo not drawn), 13.7375%.
The value for `COCCN1CCCC2(CCN(c3cc(C)c(C#N)c(C)n3)C2)C1=O` (stereo not drawn) was -8.25%.
As for `CC(C)CCCNC(=O)Nc1ccc(C(N)=O)c(Cl)c1`, the INHIBITION was -49.5%.
Turning to `CCN1CC[C@@]2(C(=O)N3CCOCC3)CCN(S(=O)(=O)CC)CC[C@@H]12`, the INHIBITION came to 17.4%.
Under `Cc1nc(CN2CCN(C(=O)c3sccc3C)CC2)cs1` stands -117%; under `Cc1cccnc1C(=O)N1CCC(Cc2cnc3[nH]ccc3c2)CC1`, 44.8%; under `CC1=N[C@@]2(CC[C@@H]3CN(CC4CC4)C[C@@H]32)C(=O)N1CC(C)C`, 74.2%.
Under `CC(C)=CCC1(C(=O)O)CCCN(CCC(=O)NC2CC2)C1` (stereo not drawn) stands 61.8%.
The value for `CS(=O)(=O)N1CCC(NCC2(N3CCOCC3)CCCCC2)CC1` was 49%; that for `CC(=O)N1CCCn2nc(CNS(=O)(=O)N3CCC(C)CC3)cc2C1` was 15.7%; that for `Cc1ncsc1-c1nnc(C2CCN(Cc3cccc(Cl)c3)CC2)o1` was -6.3%.
Consider `Cn1cc(-c2cnc(N3CCCC3)nc2)cc1C(=O)N1CCOCC1`, for which the INHIBITION was -18.4%.
The value for `O=c1[nH]c(N2CCOCC2)nc2c1CN(Cc1cccnc1)CC2` was -4.51%; that for `OCCn1nccc1C1CCN(CCOc2ccc(Cl)cc2)CC1` was 38.8%.
Under `Cc1cnc2c(C(=O)N(C)Cc3cc(C4CC4)[nH]n3)cnn2c1` stands 21.8%; under `CC1CN(C)CCN1C(=O)c1ccn(-c2ccccc2)n1` (stereo not drawn), 63.5%; under `CC(NCCn1cccn1)c1ccccc1F` (stereo not drawn), 27.9%.
The value for `CC1(NC(=O)Cc2csc(NC(=O)c3ccccc3)n2)CCS(=O)(=O)C1` (stereo not drawn) was -14.2%.
For the compound `COCC(=O)Nc1cnc(N2CCOCC2)nc1`, the INHIBITION came to 26.9%.
The value for `O=C(c1ccnnc1)N1CCn2cc(CN3CCCCC3)nc2C1` was 41.6%; that for `NC(=O)c1cc(C2CCCN(CCc3ccccn3)C2)n[nH]1` (stereo not drawn) was 28.7%.
In the case of `N#Cc1cccc(CS(=O)(=O)NCCC(O)c2ccccc2)c1` (stereo not drawn), the INHIBITION is 24.5%.
Under `Cc1nc(C)n(CC2CCCN(CCC(=O)N3CCOCC3)C2)n1` (stereo not drawn) stands -2.19%.
Under `Cc1nc(C)c(CC(=O)Nc2nnc(C3CC3)s2)c(=O)[nH]1` stands -0.18%; under `OC(COCc1ccccc1Cl)CN1CCC(c2ccn[nH]2)CC1` (stereo not drawn), 48.2%; under `CC(C)n1ccc(CN2CCOC(CNc3cccnn3)C2)n1` (stereo not drawn), -31.5%.
The value for `COc1ccc(-c2cn3c(n2)CO[C@@H](CNCc2ccccn2)C3)cc1` was 66.9%; that for `O=C(O)c1cn(CC2CCCN(c3cnc4ccccc4n3)C2)nn1` (stereo not drawn) was 6.24%.
In the case of `CN1CCC(c2cccc(CCC(=O)NCC(N)=O)n2)CC1`, the INHIBITION is given as -6.92%.
The value for `COCC(=O)N1CCC2(CC1)COCCN2CCN(C)C` was 0.547%; that for `O=C(c1ccccc1)N1CC2(CCNC2)OCc2ccccc21` (stereo not drawn) was -0.621%; that for `CNC(=O)NC(=O)CSC(C)c1ccccc1F` (stereo not drawn) was 55%.
Under `Cc1nccc(-c2cccc(-c3ccn(CC4CCNC4)n3)c2)n1` (stereo not drawn) stands 47.2%; under `Cc1nc(NCc2noc(C3CCCO3)n2)c2sccc2n1` (stereo not drawn), 75.4%; under `CCn1cc(NC(=O)C(C)n2ncc(Cl)c2C)c(C(=O)OC)n1` (stereo not drawn), 6.83%.
The value for `N#Cc1ccc(N2CCCC3(CCC(=O)N3CC3CC3)CC2)nc1` (stereo not drawn) was 56.6%; that for `CN(CC(=O)N(C)C(c1ccc(Cl)cc1)c1cccnc1)C1CC1` (stereo not drawn) was 3.19%; that for `Cc1nn(C)c(C)c1CCn1cncc1-c1ccc2c(c1)CC(C)N2C` (stereo not drawn) was 22.8%.
As for `N#Cc1ccc(C(=O)NS(=O)(=O)c2ccc(F)c(F)c2)cc1`, the INHIBITION came out at 58.3%.
Turning to `Cc1noc([C@H]2C[C@H]3OCC[C@H]3N(Cc3cccs3)C2)n1`, the INHIBITION worked out at 43.9%.
The value for `O=C(CN1CC(c2nc(Cc3ccccc3)no2)C1)NCC1CCCO1` (stereo not drawn) was 2.55%; that for `COc1ccc(-n2nnc(C(=O)NC(C)C)c2C2CC2)cc1` was 40.1%; that for `CCC(C)(COc1ncccc1Cl)NCC(=O)NC1CCCCC1` (stereo not drawn) was 68.5%.
As for `CCN(CC)S(=O)(=O)N1CCCC1c1cccc(Nc2ncc(C)s2)n1` (stereo not drawn), the INHIBITION is listed as 76.1%.
Under `COc1cc(C2CC(=O)Oc3cc(C)[nH]c(=O)c32)ccc1OCC(=O)O` (stereo not drawn) stands 13.1%; under `NC(=O)c1cccc(OCC(=O)N2CCCC(n3ccnc3)C2)c1` (stereo not drawn), 36.1%.
The value for `COc1ccc(CC(=O)N2CCC[C@@H](N)[C@@H]2c2ccccc2F)cc1` was 44.8%; that for `CC(=O)N1CCC(N2CCOC(CC3CCCCC3)C2)CC1` (stereo not drawn) was 35.2%.
Turning to `Cc1cccc(N2CC3(CCN(c4nncs4)C3)CC2=O)c1` (stereo not drawn), the INHIBITION is on record as 14.5%.
The value for `O=C(O)CCc1cc2n(n1)CCCN(C(=O)c1ccc(Cl)s1)C2` was 51.5%; that for `CCCn1cc(C(=O)N2CCCC(Cc3nccs3)C2)cn1` (stereo not drawn) was 17.4%.
The value for `CCc1n[nH]c(C2CN(C(=O)c3nc(C)ncc3Cl)CCO2)n1` (stereo not drawn) was 37.5%; that for `CCc1ocnc1C(=O)N1CCCC1c1noc(C2CC2)n1` (stereo not drawn) was 34.2%.
The value for `CCC=C(C)C(=O)NCc1ccc(OC)nc1` was -0.514%.
As to `CC1CN(Cc2ccc(C#N)cc2F)CCN1Cc1nccn1C` (stereo not drawn), the INHIBITION was 11.433%.
Take `CN1CCN(C2CCOCC2)CC12CCC(=O)N(CC1CC1)CC2` (stereo not drawn): the INHIBITION was 5.46%.
The value for `CC(Cn1cccn1)NCc1cnc(N2CCCC2)nc1` (stereo not drawn) was 53.2%; that for `Cc1ccc(N2CCN(C(=O)CCc3n[nH]c(C)n3)CC2=O)cc1` was 2.7%; that for `Cc1ccc(C(=O)N2CCC[C@@H]2Cn2nnc3c(O)nc(C)nc32)cc1` was 23.4%.
As to `O=C(c1ccc[nH]1)N1CCN(Cc2ccncc2)c2ncccc2C1`, the INHIBITION was 23.3%.
The value for `CCC(NC(=O)C1CCN(S(C)(=O)=O)CC1)c1ccc(C)cc1` (stereo not drawn) was 33%.
As to `Cc1nc(C)n(C2CCCN(C(=O)c3c(C)nn4cccnc34)C2)n1` (stereo not drawn), the INHIBITION is reported as 26.4%.
The value for `CC(C)c1cc(N2CCC(NS(C)(=O)=O)CC2)n2nccc2n1` was 61.2%; that for `CC(C)c1noc(CN2CCOCC2C)n1` (stereo not drawn) was 17.5%; that for `O=C(COC1CCCC1)Nc1ncn(CC(=O)N2CCCCCC2)n1` was 8.75%.
With `CC(C)C[C@H](Nc1nc(C2CCCC2)nc2c1cnn2C)C(N)=O`, the INHIBITION is 61%.
Turning to `CCn1nc(C)c2nc(C(C)C)nc(N3CCOCC3)c21`, the INHIBITION is listed as -38.8%.
Under `NC(=O)C1CN(c2ccc(Br)cn2)CCO1` (stereo not drawn) stands 69.7%.
The value for `Cc1ccc(S(=O)(=O)NCC(C)(C)N)c(F)c1` was 8.51%; that for `CNC(=O)CN1CCOCC2(C1)CN(C(=O)C(C)C)CCO2` (stereo not drawn) was -15.7%.
The value for `CC(=O)NC1CCCN(c2ccc(C#N)cc2C(F)(F)F)C1` (stereo not drawn) was -17.9%.
